Whole data set: some 33,000 sequences, median “e-score” near -0.053, cut for the highest 2% near 0.38. This is one part of a sample in which the highest values are shown more often than they occur.
molecular target: T1, SIX1 homeodomain (reference allele) (human, UniProt Q15475 108-198); assay: universal protein binding microarray; Universal all-10-mer PBM (8x60K, AMADID 030236), 300 nM GST-tagged protein, Alexa Fluor 488 anti-GST; buffer, salt, pH and temperature not stated (as in Berger); high values mean tight binding; details: protein: ivt; tags: N-terminal GST; dsDNA, one strand shown
T1 sequence: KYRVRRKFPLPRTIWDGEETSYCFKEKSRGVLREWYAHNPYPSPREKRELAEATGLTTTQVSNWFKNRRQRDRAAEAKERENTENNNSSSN
In short: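 GST-tagged homeodomains were made by in vitro transcription/translation and quantified by anti-GST western blot against a recombinant GST standard curve. They were applied in duplicate at 300 nM final concentration to universal 'all 10-mer' protein binding microarrays (8×60K format). Binding was quantified as 8-mer E-scores with the Universal PBM Analysis Suite.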

| Sequence | binding signal [E-score] |
| --- | --- |
| TATCACGA | 0.373 ± 0.0201 |
| ATACTGCG | 0.185 ± 0.0499 |
| GAATAATA | 0.226 ± 0.111 |
| GACGACAC | 0.164 ± 0.00255 |
| AGATCCTG | 0.252 ± 0.0351 |
| CGCTATCC | 0.339 ± 0.0225 |
| ACCAGATC | 0.349 ± 0.0234 |
| GCATACCC | 0.289 ± 0.0463 |
| ATCCCCAC | 0.347 ± 0.0302 |
| CACGATAC | 0.438 ± 0.0144 |
| ATCATGTA | 0.257 ± 0.0225 |
| AGGTATTA | 0.385 ± 0.0849 |
| CCGGATAC | 0.4414 ± 0.00339 |
| CCTGGATC | 0.251 ± 0.0575 |
| ATACGTCA | 0.196 ± 0.0392 |
| GGTGATCA | 0.315 ± 0.0247 |
| CGGTGAGA | 0.253 ± 0.0378 |
| TATCTCGA | 0.248 ± 0.0332 |
| TATCACCA | 0.42 ± 0.031 |
| CGAATCGA | 0.182 ± 0.0398 |
| AGCTATCG | 0.284 ± 0.0882 |
| GTATGAGA | 0.167 ± 0.0275 |

| Sequence | binding signal [E-score] |
| --- | --- |
| CGTATCTC | 0.378 ± 0.00747 |
| CGGCTCAC | 0.174 ± 0.0262 |
| CTATGAGA | 0.177 ± 0.0191 |
| ACCATGAT | 0.269 ± 0.0126 |
| AGGTGATC | 0.359 ± 0.0112 |
| TACCCGGA | 0.332 ± 0.00363 |
| TATGCGAA | 0.164 ± 0.0286 |
| AACTATCC | 0.281 ± 0.0413 |
| GCGTCTCA | 0.209 ± 0.0176 |
| GGAGATCA | 0.386 ± 0.0139 |
| ATTAGTGA | 0.152 ± 0.0306 |
| AGGATCGA | 0.289 ± 0.0472 |
| CAGATCGC | 0.284 ± 0.0237 |
| ATCCGATG | 0.253 ± 0.0575 |
| ACATATTA | 0.161 ± 0.0413 |
| ACTATCTA | 0.154 ± 0.0178 |
| GTGATCGA | 0.159 ± 0.103 |
| TACCAGTA | 0.201 ± 0.0209 |
| ATATATGA | 0.233 ± 0.0893 |
| GAATGATA | 0.412 ± 0.066 |
| GGTGTCGA | 0.408 ± 0.0576 |
| CGTGGATA | 0.362 ± 0.0371 |

| Sequence | binding signal [E-score] |
| --- | --- |
| ATATGTCA | 0.166 ± 0.0885 |
| CAGGATGA | 0.183 ± 0.0851 |
| AAATCCGG | 0.244 ± 0.0271 |
| GGGTATGA | 0.27 ± 0.0161 |
| CCCTATCC | 0.359 ± 0.0609 |
| ATACACTG | 0.338 ± 0.00871 |
| CGATCTCC | 0.31 ± 0.00569 |
| GCGATCCC | 0.395 ± 0.0154 |
| ATACGCTG | 0.268 ± 0.0386 |
| AGTCATAT | 0.257 ± 0.0554 |
| CAGAGATA | 0.27 ± 0.0194 |
| GGATAGCA | 0.241 ± 0.00553 |
| TATAACAA | 0.2242 ± 0.00053 |
| CTGGGATC | 0.297 ± 0.0767 |
| CACTGATC | 0.284 ± 0.00727 |
| AGATACGG | 0.401 ± 0.00895 |
| CGATCGAG | 0.21 ± 0.0298 |
| AACTACAC | 0.169 ± 0.006 |
| ATCCCGAA | 0.252 ± 0.0478 |
| ATCATTCG | 0.294 ± 0.00745 |
| TATACTGA | 0.239 ± 0.00916 |
| TACTGATA | 0.418 ± 0.0125 |

| Sequence | binding signal [E-score] |
| --- | --- |
| ATATACCA | 0.326 ± 0.0157 |
| ACCCATAT | 0.3794 ± 0.00238 |
| ATCGGTGA | 0.232 ± 0.0224 |
| GGGTGATA | 0.4596 ± 0.00219 |
| AGCGGTAT | 0.3428 ± 0.000445 |
| GGTACACC | 0.298 ± 0.064 |
| ATATGGCA | 0.204 ± 0.0271 |
| AGGACACC | 0.366 ± 0.0116 |
| ATCATCGC | 0.326 ± 0.0174 |
| ACGATAGC | 0.217 ± 0.0418 |
| CGATATAC | 0.405 ± 0.0197 |
| ATATACTG | 0.299 ± 0.0355 |
| GCCTAATA | 0.167 ± 0.0373 |
| AGCCGGAT | 0.382 ± 0.0208 |
| ATCACTTG | 0.29 ± 0.0319 |
| ATATCGCC | 0.441 ± 0.0115 |
| ACAGATCC | 0.288 ± 0.0336 |
| ACACCCGC | 0.27 ± 0.0197 |
| ATACCCAT | 0.393 ± 0.00746 |
| CGATGAGA | 0.191 ± 0.0564 |

— paper PMC10668032, “Altered binding affinity of SIX1-Q177R correlates with enhanced WNT5A and WNT pathway effector expression in Wilms tumor”
